RGS7-Gao reg – modulates binding of RGS7 to human Galphao | P09471 | Multiplexed bead flow cytometry; actives lie on both sides | binding response (% of control), % at 10 µM | actives 0.35% (n = 220,000) | AID 1439; in the data active = binding response below about 49% or above about 150%; inconclusive = no clear call, values can overlap the other calls; inactive = in between;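 also: fluorescent Galphao held in activated GDP-AlF4 state binding bead-coupled RGS7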
GSH fluor – GSH bead compound fluorescence profile. GSH beads flow cytometry, compound fluorescence 488/530 nm; active compounds read high. fluorescence (KMESF) at 10 µM. actives 0.25% (n = 190,000). AID 1776; in the data active = fluorescence above about 89;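 also: glutathione beads carrying GST-tagged Bcl family fusion proteins plus one bare bead set; values are compound well signal with DMSO vehicle wells as background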
RGS16-Gao – RGS16-Galphao interaction regulator (human); O15492+P09471; bead-based flow cytometry RGS16-Galphao binding, fluorescence; actives lie on both sides; binding response (% of control), % at 10 µM; actives 0.38% (n = 220,000);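 also: Galphao activated by GDP with aluminum fluoride before binding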
Avidin fluor – compound fluoresces at 488/530 nm on avidin beads | actives 0.38% (n = 220,000) | compound fluorescence 488/530 nm, flow cytometry; active compounds read high | fluorescence (KMESF) at 10 µM | AID 1775; in the data active = fluorescence above about 47
RGS8-Gao – regulators of human RGS8-Galphao interaction; P09471; multiplexed bead flow cytometry, RGS8-Galphao binding; actives lie on both sides; response (percent of control binding), % at 10 µM; actives 0.34% (n = 220,000); AID 1423; in the data active = response below about 60% or above about 140%; inactive = in between;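 also: Galphao activated as the GDP aluminium fluoride complex binding bead-coupled RGS8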
RGS4-Gao reg – modulates binding of RGS4 to human Galphao | P09471 | Multiplexed bead flow cytometry; actives lie on both sides | binding response (% of control), % at 10 µM | actives 0.33% (n = 220,000); in the data active = binding response below about 49% or above about 150%; inactive = in between;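 also: fluorescent Galphao activated with aluminum fluoride binding bead-coupled RGS4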
RGS4-Gao HTS – regulators of human RGS4-Galphao interaction; shares compounds with RGS16-Gao; multiplexed bead flow cytometry, RGS–Galpha-o binding; RGS4–Galpha-o binding response, % at 10 µM; actives 99% (n = 1,600);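 also: fluorescently labeled Galpha-o bound to GDP with aluminium fluoride binding biotinylated RGS beads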
Avidin counter – interferes with biotinylated probe binding to avidin beads; shares compounds with RGS16-Gao; streptavidin beads, fluorescein-biotin binding, flow cytometry; inhibition, % at 10 µM; 1,700 tested, under 10 active;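 active = inhibition above 50%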;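 also: median green fluorescence of gated singlet beads compared with DMSO control wells; 0% = DMSO wells and 100% = complete loss of bead fluorescence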
RGS8-Gao confirm – confirmation of regulators of human RGS8-Galphao interaction | AID 1836 | binding response (% of control), % at 10 µM | shares compounds with RGS16-Gao | bead-based flow cytometry RGS8-Galphao binding, fluorescence; actives lie on both sides | actives 3% (n = 1,700); in the data active = binding response below about 72% or above about 130%; inactive = in between;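 also: Galphao activated as GDP AlF4 complex before binding bead RGS8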
RGS7-Gao confirm – confirmation of regulators of human RGS7-Galphao interaction; shares compounds with RGS16-Gao; bead-based flow cytometry RGS7-Galphao binding; actives lie on both sides; response (percent of control binding), % at 10 µM; actives 7.8% (n = 1,700); in the data active = response below about 75% or above about 130%; inactive = in between;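 also: fluorescent Galphao activated with GDP and aluminum fluoride binding bead-coupled RGS7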
RGS16-Gao conf – RGS16-Galphao interaction regulation, single point confirmation; bead-based flow cytometry, RGS16-Galphao binding; actives lie on both sides; actives 4% (n = 1,700); AID 1838; shares compounds with RGS16-Gao; response (% of control binding), % at 10 µM; in the data active = response below about 74% or above about 130%; inactive = in between;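 also: Galphao activated as the GDP aluminium fluoride complex binding bead-coupled RGS16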
RGS4-Gao single – RGS4-Galphao interaction regulation, single point confirmation; RGS4-Galphao binding, multiplexed bead flow cytometry; actives lie on both sides; actives 4% (n = 1,700); binding response (% of control), % at 10 µM; shares compounds with RGS16-Gao; AID 1840; in the data active = binding response below about 74% or above about 130%; inactive = in between
RGS19-Gao single – RGS19-Galphao interaction regulation, single point confirmation | bead-based flow cytometry RGS19-Galphao binding; actives lie on both sides | actives 5% (n = 1,700) | response (percent of control binding), % at 10 µM | shares compounds with RGS16-Gao; in the data active = response below about 50% or above about 160%; inactive = in between;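 also: 100% = no compound control and 0% = blank background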
* hit, by the source's call; [ ] = another dose, or the depositor's remark. A selection: hits, their analogues and other compounds. The true share with any hit is near 1.2%. Unless noted, no rule for the calls is given here.

For Cn1c(=O)[nH]c(=O)c2c1nc(SCCO)n2CC(O)COc1ccccc1 (stereo unspecified) the results were RGS7-Gao reg 100, GSH fluor 16, RGS16-Gao 51, Avidin fluor 6, RGS8-Gao 90 and RGS4-Gao reg 102.
Cc1cc(C)c2c(=O)n(CC(=O)N3CCC(N4CCCCC4)CC3)sc2n1 was read as RGS7-Gao reg 117, GSH fluor 16, RGS16-Gao 64, Avidin fluor 3, RGS8-Gao 82 and RGS4-Gao reg 92.
CCSC(C)CC1CC(=O)CC(=O)C1 (stereo unspecified) was read as GSH fluor 41, Avidin counter 3, RGS8-Gao confirm 96, RGS7-Gao confirm 101, RGS16-Gao conf 98, RGS4-Gao single 100 and RGS19-Gao single 88.
`O=C(CSc1ncnc2c1oc1ccccc12)Nc1nccs1` gave RGS7-Gao reg 155*[activator], GSH fluor 16, RGS16-Gao 154, Avidin fluor 9, RGS8-Gao 132, RGS4-Gao reg 146, RGS4-Gao HTS 146*, Avidin counter -1, RGS8-Gao confirm 112, RGS7-Gao confirm 107, RGS16-Gao conf 107, RGS4-Gao single 102 and RGS19-Gao single 94.
For CCn1c(=O)c(C(=O)NCc2cccnc2)c(O)c2ccccc21 the results were GSH fluor 40, RGS4-Gao reg 122, Avidin counter 0, RGS8-Gao confirm 101, RGS7-Gao confirm 97, RGS16-Gao conf 101, RGS4-Gao single 96 and RGS19-Gao single 100.
Screening CCC(C)NC(=O)C1c2ccccc2C(=O)N1Cc1ccc(OC)cc1OC (stereo unspecified) returned RGS7-Gao reg 127, GSH fluor 38, RGS16-Gao 424, Avidin fluor 6, RGS8-Gao 147*[activator], RGS4-Gao reg 138, RGS4-Gao HTS 138*, Avidin counter 1, RGS8-Gao confirm 102, RGS7-Gao confirm 99, RGS16-Gao conf 90, RGS4-Gao single 97 and RGS19-Gao single 62.
Screening Cc1nc2cc(C(=O)NCc3cccnc3)ccc2n1-c1ccc(F)cc1F returned RGS7-Gao reg 98, GSH fluor 19, RGS16-Gao 102, Avidin fluor 8, RGS8-Gao 100 and RGS4-Gao reg 100.
`Cc1noc(C)c1C(=O)NCc1cccs1` gave GSH fluor 33, Avidin counter 1, RGS8-Gao confirm 102, RGS7-Gao confirm 101, RGS16-Gao conf 104, RGS4-Gao single 103 and RGS19-Gao single 106.
Screening O=S1(=O)[C@H]2CC3O[C@]2(C[C@@H]3c2ccc(F)cc2)CN1Cc1ccc(Cl)cc1 returned RGS7-Gao reg inconclusive, RGS16-Gao 92, Avidin fluor 8, RGS8-Gao 95 and RGS4-Gao reg 89.

From PubChem
